Measurements published in PubChem BioAssay (NCI).
About 83,000 compounds went through this panel and 20% of them were active in at least one assay; those are over-represented in the sample as a whole.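 Plates (96-well) were seeded with cells, treated with compound at one concentration, and incubated for 48 hours before percent growth was determined.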 Active and inactive are the calls of the source. Rule for the calls: active = growth percent below 10; inactive = the rest.

How the values were obtained:
Assay in all cases: NCI-60 one-dose screen, 48 h (100 = growth as untreated, 0 = no growth, -100 = all killed)
Conditions in all cases: 10 µM unless noted
[1] = system: HCT-15 colon
[2] = system: HT29 colon
[3] = system: SNB-19 CNS
[4] = system: U251 CNS
[5] = system: PC-3 prostate
[6] = system: SK-MEL-5 melanoma
[7] = system: UACC-62 melanoma
[8] = system: LOX IMVI melanoma
[9] = system: SK-MEL-28 melanoma
[10] = system: SK-MEL-2 melanoma
[11] = system: EKVX NSCLC
[12] = system: SN12C renal
[13] = system: UO-31 renal
[14] = system: TK-10 renal
[15] = system: ACHN renal
[16] = system: CAKI-1 renal
[17] = system: A498 renal
[18] = system: MOLT-4 leukemia
[19] = system: CCRF-CEM leukemia

Measured: growth

Cc1cc(N/N=C/c2nc(-c3ccccc3)oc2C)c2cc(Br)ccc2n1
active: [8] -31.7%
inactive: [1] 43.6% | [2] 65.6% | [3] 91.2% | [4] 38.5% | [5] 79.5% | [6] 103% | [7] 88.3% | [9] 26% | [10] 106% | [11] 107% | [12] 32.3% | [13] 78.1% | [14] 101% | [15] 89.9% | [16] 80% | [17] 66.1% | [18] 50.5%

C=C1CCC2C3(C)COC(C)(C)OC3CCC2(C)C1C/C=C1/C(=O)OCC1Oc1ccccc1OC (configuration not stated)
inactive: [1] 43% | [2] 56.4% | [3] 88.7% | [4] 100% | [5] 90.5% | [6] 95.4% | [7] 80.4% | [9] 101% | [10] 95.6% | [11] 96.5% | [12] 84.2% | [13] 83.5% | [14] 139% | [15] 79.9% | [16] 90.6% | [17] 110% | [19] 13.3% | [18] 77.7%
active: [8] -3.97%

CC(C)C1=CC2=C(C=O)C[C@@H]3[C@](C)(CCC[C@@]3(C)C(=O)OCC#CCN3CCCC3)[C@H]2CC1
inactive: [1] 60.9% | [2] 18.5% | [3] 85.2% | [4] 56.1% | [5] 54.9% | [6] 65.1% | [7] 77.4% | [8] 91.9% | [9] 96.8% | [10] 94% | [11] 98.2% | [12] 83.7% | [13] 61.6% | [14] 93.6% | [15] 97.3% | [16] 105% | [17] 88.6% | [19] 63.9% | [18] 66.9%

COc1cc(-c2nn(C(=O)NS(=O)(=O)c3ccccc3)cc2-c2ccncc2)ccc1Cl
inactive: [1] 97.9% | [2] 53.9% | [3] 95.3% | [4] 81.6% | [5] 78.2% | [6] 95.6% | [7] 66.7% | [8] 71.5% | [9] 91.8% | [10] 94.8% | [11] 56.1% | [12] 82.4% | [13] 69.7% | [14] 83% | [15] 80.3% | [16] 84.8% | [17] 60.3% | [19] 92.8% | [18] 83.9%

Cn1cc(-c2cnc3ccc(NC(=O)Nc4ccc(F)c(Br)c4)cc3n2)cn1
active: [5] 0.663% | [6] -9.12% | [7] -41.2% | [8] 4.06% | [10] -3.42% | [19] 4.33% | [18] -21.2%
inactive: [1] 19.3% | [2] 40% | [3] 57.7% | [4] 44.9% | [9] 50.1% | [11] 29.7% | [12] 46.1% | [13] 16.9% | [14] 52% | [15] 20.2% | [16] 12.8% | [17] 16.5%

CC(C)(C)n1cc(-c2ccnc(NCCNS(=O)(=O)c3ccc(Cl)cc3)c2)c(-c2cccc(O)c2)n1
inactive: [1] 15.1% | [2] 16.6% | [3] 76.6% | [4] 46.1% | [5] 34.5% | [6] 25% | [7] 71.7% | [8] 41.5% | [9] 63.3% | [10] 74.3% | [11] 60.2% | [12] 61.6% | [13] 49.6% | [14] 108% | [15] 76.8% | [16] 71.8% | [17] 69.4% | [19] 50.3% | [18] 31.9%

C=CCn1cc(-c2nc3ccccc3s2)c2cc(-c3ccc4c5c(cccc35)C(=O)N(CCN3CCNCC3)C4=O)ccc21
inactive: [1] 16.1% | [2] 11% | [3] 90% | [4] 95.2% | [5] 65.2% | [6] 99.1% | [7] 93.6% | [8] 77.6% | [9] 107% | [10] 99% | [11] 87.8% | [12] 76.3% | [13] 80.7% | [14] 132% | [15] 67.4% | [16] 74% | [17] 98.9% | [19] 30.2% | [18] 92.8%

CCN(CC)CCC(CNc1c2ccc(Cl)cc2nc2ccc(OC)cc12)c1ccccc1 (configuration not stated)
active: [1] -18.4% | [2] -36.1% | [3] 5.5% | [4] -59.1% | [6] -97.9% | [7] -61.2% | [8] -25.4% | [9] -100% | [10] -71.2% | [13] -95.2% | [14] -11% | [15] -95% | [16] -40.5% | [19] 0.732% | [18] -7.09%
inactive: [5] 17.6% | [11] 52.1% | [12] 16.8% | [17] 88.8%

CCOC(=O)c1cn2c3c(cc(C)cc3c1=O)C(=O)/C(=C/c1ccccc1)C2
inactive: [1] 109% | [2] 105% | [3] 84.4% | [4] 83.3% | [5] 99% | [6] 91.3% | [7] 68.1% | [8] 94.5% | [9] 93.8% | [10] 95.5% | [11] 101% | [12] 94.2% | [13] 57.6% | [14] 75% | [15] 91.3% | [16] 73.3% | [17] 86.9% | [19] 93.5% | [18] 86.9%

NC(=S)N/N=C(/CCN1CCCC1)CC(C1=C(O)C2=CCCCC2OC1=O)c1ccccc1 (configuration not stated)
inactive: [1] 75.6% | [2] 36.2% | [3] 109% | [4] 88% | [5] 85.6% | [6] 98.3% | [7] 97.4% | [8] 56% | [9] 99.6% | [10] 93.2% | [11] 63.3% | [12] 85.3% | [13] 64.5% | [14] 120% | [15] 89.4% | [16] 98.6% | [17] 109% | [19] 48.9% | [18] 64.8%

COc1cccc(CC(C)=C(c2ccc(OCCN3CCCCC3)cc2)c2ccc(OCCN3CCCCC3)cc2)c1
active: [1] -68.1% | [2] -77.9% | [3] -9.73% | [4] -83.7% | [6] -96% | [7] -72.7% | [8] -91.9% | [9] -87.9% | [10] -65.4% | [12] -42.3% | [13] -92.2% | [15] -88.4% | [16] -46.8% | [17] 8.39% | [19] -31.8% | [18] -34.3%
inactive: [5] 19.2% | [11] 18% | [14] 32.5%

O=S(=O)(NCCCNc1nccc(-n2ccc3cccnc32)n1)c1cccc(C(F)(F)F)c1
inactive: [1] 103% | [2] 111% | [3] 102% | [4] 97.8% | [5] 103% | [6] 106% | [7] 98.8% | [8] 99.9% | [9] 106% | [10] 107% | [11] 101% | [12] 108% | [13] 104% | [14] 102% | [15] 105% | [16] 94.6% | [17] 112% | [19] 102% | [18] 97.3%

c1cc(C2=N[C@@H]3c4ccccc4C[C@@H]3O2)nc(C2=N[C@@H]3c4ccccc4C[C@@H]3O2)c1
inactive: [1] 94.7% | [2] 105% | [3] 97.7% | [4] 101% | [5] 98.3% | [6] 102% | [7] 102% | [8] 97% | [9] 108% | [10] 103% | [11] 89.4% | [12] 97% | [13] 94.6% | [14] 101% | [15] 102% | [16] 92.4% | [17] 102% | [18] 106%

CCN(CC)c1ccc2[nH]c3c(C(N)=O)cc(=O)c(=O)c=3oc2c1
inactive: [3] 17.6% | [5] 13.4% | [9] 13.2% | [17] 46.2%
active: [1] 1.73% | [2] 5.89% | [4] -4.95% | [6] -84.7% | [7] -24.4% | [8] 3.27% | [10] -19.4% | [11] -10.4% | [12] -4.55% | [13] -28.8% | [14] 2.91% | [15] -8.77% | [16] -33.2% | [18] 1.5%

COc1ccc(/C=C\c2cc(OC)c(OC)c(OC)c2)cc1OC(=O)c1cccc(Cn2cc(CCOC(=O)c3cccc(Cn4nnc5c4C(=O)c4ccccc4C5=O)c3)nn2)c1
active: [6] -28.8% | [17] -4.1% | [19] 8.91%
inactive: [1] 10.5% | [2] 12.2% | [3] 28.6% | [4] 23.8% | [5] 22.8% | [7] 45.7% | [8] 21.2% | [9] 58% | [10] 50.9% | [11] 58.3% | [12] 18.9% | [13] 36.6% | [14] 76.4% | [15] 17.2% | [16] 31.2% | [18] 20.7%
